# Measured values from PubChem BioAssay (NCATS).
# “And” between values parts separate entries of the source, which are not always exact repeats. Equal values may be shown once. Records with an inconclusive call do not appear. Where a call stands in place of a potency, no number is given. The source made the active and inactive calls. Unless noted, calls follow the shape of the dose curve; as a rule, active = well fitted curve in the direction sought with a large enough effect; inconclusive = small, poorly fitted or top-dose-only effect, or another doubt; inactive = no such curve, though single readings can be large; an effect the other way counts as inactive or inconclusive.
# Legend:
# [1] = biological target: Calcium and integrin-binding protein 1 (Homo sapiens) (UniProt Q99828); assay: Primary qHTS for Identification of Calcium Integrin Binding Protein 1 (CIB1) Competitor (AID 1508620);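 also: GST tagged CIB1 binding a fluorescein labelled alphaIIb integrin peptide tracer; top concentration of the series differs between compounds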
# Summary of the method: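 CIB1-GST (1 uM final) and compound incubated 15 min at room temperature before adding FITC-alphaIIb peptide tracer (100 nM final). Competition for binding read by fluorescence polarization (ex 480, em 540) after another 15 min at room temperature.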
# [2] = biological target: Cytochrome P450 2D6 (Homo sapiens) (UniProt P10635); assay: Cytochrome P450 family 2 subfamily D member 6 (CYP2D6) small molecule antagonists: luciferase biochemical (cell-free) qHTS assay (AID 1645840; active = well fitted curve in the direction sought with a large enough effect in the repeat runs; an effect the other way counts as inactive or inconclusive; also: nearly all actives have a fitted effect of over 55% in size; also: potency is read from the fitted curve at half-maximal effect)
# Summary of the method: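 P450-Glo CYP2D6 system: proluciferin substrate converted by enzyme to luciferin, read by luminescence proportional to activity. Enzyme-substrate mix with compound 10 min at room temperature, then NADPH regeneration 1 h before detection reagent.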
# [3] = biological target: Cytochrome P450 2C9 (Homo sapiens) (UniProt P11712); assay: Cytochrome P450 family 2 subfamily C member 9 (CYP2C9) small molecule antagonists: luciferase biochemical (cell-free) qHTS assay (AID 1645842; active = well fitted curve in the direction sought with a large enough effect in the repeat runs; an effect the other way counts as inactive or inconclusive; also: nearly all actives have a fitted effect of over 55% in size; also: potency is read from the fitted curve at half-maximal effect)
# Summary of the method: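 P450-Glo CYP2C9 system: proluciferin substrate with enzyme in mix containing 0.4% BSA, 10 min at room temperature, then NADPH regeneration solution added and incubated 1 h at 37C. Detection reagent stopped reaction; luminescence read after 20 min as RLU.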
# [4] = Primary qHTS for inhibitors of nuclear receptor binding SET domain protein 2 (NSD2) in an isogenic RCH-ACV NSD2 p.E1099K mutant (9B) (AID 1645876); also: nearly all actives have a fitted effect of over 70% in size; also: potency is read from the fitted curve at half-maximal effect
# Calcium and integrin-binding protein 1 (Homo sapiens), sequence (Q99828 whole entry, looked up): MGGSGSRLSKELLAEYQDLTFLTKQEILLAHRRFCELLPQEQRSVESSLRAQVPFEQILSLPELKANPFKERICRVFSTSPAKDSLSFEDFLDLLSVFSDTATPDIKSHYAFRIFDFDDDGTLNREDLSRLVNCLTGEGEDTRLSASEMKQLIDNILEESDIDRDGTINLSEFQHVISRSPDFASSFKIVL
# Cytochrome P450 2C9 (Homo sapiens), sequence (P11712 whole entry, looked up): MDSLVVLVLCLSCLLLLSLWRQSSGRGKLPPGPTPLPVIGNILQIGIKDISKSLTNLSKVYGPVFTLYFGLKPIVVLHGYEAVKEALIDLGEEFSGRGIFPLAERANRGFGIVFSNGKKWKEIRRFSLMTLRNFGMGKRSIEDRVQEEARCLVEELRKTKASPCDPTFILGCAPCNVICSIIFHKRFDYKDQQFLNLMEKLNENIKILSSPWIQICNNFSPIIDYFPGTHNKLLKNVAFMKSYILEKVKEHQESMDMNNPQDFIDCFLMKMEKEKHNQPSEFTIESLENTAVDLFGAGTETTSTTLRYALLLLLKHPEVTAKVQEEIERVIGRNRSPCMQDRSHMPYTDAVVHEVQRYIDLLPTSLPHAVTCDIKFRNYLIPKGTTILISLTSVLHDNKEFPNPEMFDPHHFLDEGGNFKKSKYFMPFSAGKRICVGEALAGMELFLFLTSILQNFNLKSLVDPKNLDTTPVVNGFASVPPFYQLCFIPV
# Cytochrome P450 2D6 (Homo sapiens), sequence (P10635 whole entry, looked up): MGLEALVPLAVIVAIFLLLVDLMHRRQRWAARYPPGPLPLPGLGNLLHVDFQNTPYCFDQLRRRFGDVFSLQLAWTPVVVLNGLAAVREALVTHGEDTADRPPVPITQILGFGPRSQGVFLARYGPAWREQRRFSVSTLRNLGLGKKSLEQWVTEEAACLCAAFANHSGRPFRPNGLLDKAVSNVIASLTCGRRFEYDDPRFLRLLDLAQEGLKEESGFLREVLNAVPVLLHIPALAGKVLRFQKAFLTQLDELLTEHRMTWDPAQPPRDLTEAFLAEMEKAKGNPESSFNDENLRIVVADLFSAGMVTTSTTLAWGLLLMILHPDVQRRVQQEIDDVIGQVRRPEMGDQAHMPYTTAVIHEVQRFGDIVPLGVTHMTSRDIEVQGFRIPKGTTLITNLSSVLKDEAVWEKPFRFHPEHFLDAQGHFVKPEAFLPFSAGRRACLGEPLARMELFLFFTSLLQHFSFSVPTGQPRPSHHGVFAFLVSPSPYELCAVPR
Compound,Potency [1],Potency [2],Potency [3],Potency [4]
CC1(c2nc3c(C(N)=O)cccc3[nH]2)CCCN1 (centres undefined),inactive,inactive,inactive,inactive
COc1ccc(-c2ccc(-c3cn(C(=O)N4CCCCC4c4ccccc4)nn3)cc2)cc1 (centres undefined),inactive,inactive,2.13 µM (active),inactive
CNC(=O)c1ccccc1Nc1nc(Nc2ccc3c(c2OC)CCCC(N2CCN(CCO)CC2)C3)ncc1Cl (centres undefined),inactive,15.1 µM (active),inactive,6.49 µM (active)
COc1ccc2[nH]c3c(-c4cccc5ccccc45)nccc3c2c1,inactive,0.0151 µM (active),1.51 µM (active),0.916 µM (active)
COc1cccc(C(=O)N2CCN(C(=O)COc3cccc(C)c3)CC2)c1OC,inactive,inactive,21.3 µM (active),inactive
O=C(CN1C(=O)C2(CCCC2)NCC1c1cc(F)cc(F)c1)Nc1ccc2c(c1)CC1(C2)C(=O)Nc2ncccc21 (centres undefined),inactive,inactive,3.01 µM (active),inactive
CNCc1ccc(-c2cc(-c3nc(-c4ccc(S(=O)(=O)C(C)C)cc4)cnc3N)on2)cc1,inactive,inactive,2.13 µM (active),183 nM (active) and 83.3 nM (active)
CN(CCc1ccc(Nc2ncc(-c3cccnc3)s2)cc1)Cc1ccccc1,inactive,1.2 µM (active),12 µM (active),8.17 µM (active)
C=CC(=O)Nc1cccc(CN2C(=O)N(c3c(Cl)c(OC)cc(OC)c3Cl)Cc3cnc(NCCCCN(CC)CC)nc32)c1,inactive,21.3 µM (active),8.49 µM (active),2.05 µM (active)
CCNC(=O)Nc1ncc(-c2cc(-c3c(C)cc(OC)cc3C)nc(-c3cnccn3)n2)s1,inactive,8.49 µM (active),3.79 µM (active),inactive
CC(C)(C)c1ccc(S(=O)(=O)NCc2ccc(C(=O)Nc3cccnc3)cc2)cc1,inactive,6.74 µM (active),12 µM (active),0.258 µM (active)
Cc1cccc(Oc2cnc(=O)[nH]c2)c1,inactive,inactive,inactive,inactive
c1ccc(N2CCN(CCc3nn[nH]n3)CC2)cc1,inactive,inactive,9.52 µM (active),inactive
N#Cc1ccc(C(=O)N2CCC3(CC2)N=C(N)c2c(F)ccc(F)c2N3)cn1,inactive,15.1 µM (active),inactive,inactive
CC(C)CCC(=O)CC1c2ccccc2C(=O)N1c1ccc2ccc(Cl)nc2n1 (centres undefined),inactive,inactive,1.51 µM (active),inactive
CC(C)[C@@](C)(O)[C@@H]1CN(c2nc(-c3[nH]nc4ncccc34)c(F)cc2Cl)CCN1,inactive,0.849 µM (active),12 µM (active),6.49 µM (active)
COc1ccc(F)cc1-c1cc(NC(=O)[C@@H]2CCCNC2)ncc1Cl,inactive,inactive,1.34 µM (active),0.0649 µM (active)
Cc1[nH]c2ccccc2c1C1=C(NCCc2ccc(F)cc2)C(=O)N(C)C1=O,inactive,4.25 µM (active),0.379 µM (active),6.49 µM (active)
COc1ccc(-c2cnc(-c3cccc4c3-c3ccccc3C4=O)o2)cc1,inactive,inactive,0.657 µM (active),0.0893 µM (active)

Compound,Potency [1],Potency [2],Potency [3],Potency [4]
Nc1ccc(-c2cccc3c(=O)cc(N4CCOCC4)oc23)cc1,inactive,inactive,9.52 µM (active),1.63 µM (active)
O=C(NCc1ccccn1)Nc1nnc(-c2ccco2)o1,inactive,inactive,inactive,inactive
CC(NC(=O)C(O)C(C)C)C(=O)NC1C(=O)N(C)CCc2ccccc21 (centres undefined),inactive,inactive,inactive,inactive
COc1cc2nc(N3CCCC3)nc(NCCCCCN3CCCC3)c2cc1OC,inactive,4.77 µM (active),inactive,4.59 µM (active)
CC(C)(C)NCCCNC(=O)c1cccc(Br)c1,inactive,0.849 µM (active),inactive,inactive
Cc1cc(OCc2nnc(SC3CCCC3)n2-c2cccnc2)ccc1-c1ccc(S(C)(=O)=O)cc1,inactive,inactive,8.49 µM (active),0.817 µM (active)
COc1ncc2cc(C(=O)Nc3cc(C(=O)NCc4cccc(Cl)c4)ccc3Cl)c(=O)[nH]c2n1,inactive,inactive,19 µM (active),6.51 µM (active)
N#CC(c1ccnc(OCc2ccc(CN3CCOCC3)cc2)n1)c1nc2ccccc2s1 (centres undefined),inactive,inactive,10.7 µM (active),inactive
O=C(/C=C/c1cccc(S(=O)(=O)Nc2ccccc2)c1)NO,inactive,21.3 µM (active),10.7 µM (active),356 nM (active) and 296 nM (active)
COc1ccc(-c2ccc3c(N4CCOCC4)nc(N4CC(C)OC(C)C4)nc3n2)cc1CO (centres undefined),inactive,inactive,6.74 µM (active),0.205 µM (active)
CCCN1CCN(c2ccc(C(=O)NC3(C(=O)NCC#N)CCCCC3)cc2)CC1,inactive,inactive,inactive,inactive
CC(C)C(CO)Nc1nc(Nc2cc(N)cc(Cl)c2)c2ncn(C(C)C)c2n1 (centres undefined),inactive,23.9 µM (active),0.536 µM (active),6.49 µM (active)
C#CCN(Cc1cc2c(=O)[nH]c(C)nc2cc1Br)c1ccc(C(=O)NCc2cccnc2)cc1,inactive,inactive,3.01 µM (active),inactive
CCS(=O)(=O)N1CCN(c2ccc(Nc3ncc(C(N)=O)c(NC4CC4)n3)cc2)CC1,inactive,inactive,19 µM (active),230 nM (active) and 417 nM (active)
CCC(COC)n1nnc2c(Nc3ccc(OC)cc3C)nc(C)cc21 (centres undefined),inactive,10.7 µM (active),7.56 µM (active),inactive
NC(=O)Nc1cc(-c2cccc(F)c2)sc1C(=O)NC1CCCNC1 (centres undefined),inactive,inactive,inactive,0.0728 µM (active)
COc1c(Nc2ncc(Cl)c(N[C@H]3[C@@H](C(N)=O)[C@@H]4C=C[C@H]3C4)n2)ccc2c1CC[C@@H](N1CCOCC1)CC2,inactive,19 µM (active),6.01 µM (active),3.25 µM (active)
NC1CCC(Nc2cc(-c3cccc(NCc4cccc(F)c4)n3)c(Cl)cn2)CC1 (centres undefined),inactive,15.1 µM (active),2.13 µM (active),0.0817 µM (active)
Cc1ccc(NC(=O)C(=O)NC2CC(C)(C)NC(C)(C)C2)cc1,inactive,inactive,inactive,inactive

Compound,Potency [1],Potency [2],Potency [3],Potency [4]
COc1cc(Nc2nc3c(s2)CCCC3c2ccc(F)cc2)ccc1-n1cnc(C)c1 (centres undefined),inactive,0.849 µM (active),1.34 µM (active),11.5 µM (active)
CC1COC(Nc2ccc3ncnc(Nc4ccc(OCc5nccs5)c(Cl)c4)c3c2)=N1 (centres undefined),inactive,10.7 µM (active),10.7 µM (active),16.3 µM (active)
CN1CCC(Nc2nc(Nc3ccc(Oc4ccccc4)cc3)c3c(=O)[nH]cc(Br)c3n2)CC1,inactive,5.35 µM (active),16.9 µM (active),1.83 µM (active)
O=C(Nc1ccc(S(=O)(=O)Nc2ccccc2Cl)c(Cl)c1)c1ccccn1,inactive,inactive,0.674 µM (active),inactive
CCc1cc(CN2CC(C(=O)O)C2)sc1-c1noc(-c2ccc(Oc3ccccc3)cc2)n1,inactive,inactive,inactive,10 µM (active)
Cc1ccc(C(=O)N(CCCN)C(c2oc3cc(Cl)ccc3c(=O)c2Cc2ccccc2)C(C)C)cc1 (centres undefined),inactive,10.7 µM (active),10.7 µM (active),inactive
O=S(=O)(NCC1CC1)c1ccc(Nc2nccc(N3CCCc4cc(O)ccc43)n2)cc1,inactive,8.49 µM (active),1.07 µM (active),1.15 µM (active)
CC(C)c1nc(-c2ccc(NC(=O)Nc3cccc(C(F)(F)F)c3)c3ccccc23)c2c(N)nccn12,inactive,0.0674 µM (active),0.301 µM (active),0.578 µM (active)
COc1ccc(C(=O)Nc2ncc(-c3ccc(C(=O)O)cc3)s2)cc1,inactive,inactive,10.7 µM (active),1.63 µM (active)
Cc1cccc(S(=O)(=O)N2CCC[C@@H]2CCN2CCC(C)CC2)c1,inactive,2.39 µM (active),inactive,inactive
CC(C)(C)Nc1nc2cc(Cl)c(Cl)cc2nc1S(C)(=O)=O,inactive,6.01 µM (active),5.35 µM (active),1.29 µM (active)
CCN1CCN(Cc2ccc(NC(=O)Nc3ccc(Oc4cc(NC)ncn4)cc3)cc2C(F)(F)F)CC1,inactive,10.7 µM (active),inactive,3.65 µM (active) and 2.35 µM (active)
O=C(c1cn(Cc2cncn2Cc2ccc(Br)cc2)cc1-c1cccc2ccccc12)N1CCOCC1,inactive,10.7 µM (active),1.69 µM (active),1.83 µM (active)
COc1ccccc1Oc1ccc(N(Cc2cccnc2)S(=O)(=O)CC(F)(F)F)cc1,inactive,13.5 µM (active),1.9 µM (active),inactive
N#Cc1ccc(-c2cnc3[nH]cc(NC(=O)c4cccnc4)c3c2)cc1,inactive,inactive,2.68 µM (active),7.28 µM (active)
COc1cc(NC(=O)Nc2cccc(CNC(=O)O[C@H]3CCOC3)c2)ccc1-c1cnco1,inactive,0.338 µM (active),0.0379 µM (active),0.459 µM (active)
O=C(O)c1cccc(S(=O)(=O)N2CCc3ccccc3C2)c1,inactive,inactive,inactive,inactive
O=C(CCc1nnc2n(Cc3ccc(Cl)cc3)c(=O)c3ccccc3n12)NCCC1=CCCCC1,inactive,7.56 µM (active),4.77 µM (active),inactive
